These results are taken from PubChem BioAssay (Tox21).

SMILES strings stand for the structures. Unmarked numbers belong to inactive results. Where a call stands in place of a potency, no number is given. Active and inactive are the calls of the source. Calls follow the shape of the full dose curve.

Chain of Gonadotropin-releasing hormone receptor (Homo sapiens) (P30968 whole entry, looked up): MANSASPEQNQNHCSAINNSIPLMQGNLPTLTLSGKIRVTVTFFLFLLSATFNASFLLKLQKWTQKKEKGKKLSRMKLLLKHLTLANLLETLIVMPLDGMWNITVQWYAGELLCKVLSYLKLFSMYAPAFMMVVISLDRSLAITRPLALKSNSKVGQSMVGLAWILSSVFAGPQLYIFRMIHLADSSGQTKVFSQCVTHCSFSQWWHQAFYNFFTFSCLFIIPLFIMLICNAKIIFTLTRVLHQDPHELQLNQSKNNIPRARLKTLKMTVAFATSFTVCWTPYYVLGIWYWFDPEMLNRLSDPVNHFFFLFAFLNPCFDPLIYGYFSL

This assay concerns the target Gonadotropin-releasing hormone receptor (Homo sapiens) (UniProt P30968). The experiment in a line: Human gonadotropin-releasing hormone receptor (GnRHR) small molecule agonists, calcium flux assay in GnRHR-HEK293 cells (AID 1920063). Also: nearly all actives have a fitted effect of over 35% in size. The conditions noted are these: calcium flux fluorescence, agonist mode; series mostly up to 57.6 µM. The source says: National Center for Advancing Translational Sciences [NCATS]
Division of Preclinical Innovation [DPI]
U.S. Environmental Protection Agency [EPA]
National Institutes of Environmental Health Sciences [NIEHS]
National Toxicology Program [NTP]
U.S. Food and Drug Administration [FDA]
Gonadotropin-releasing hormone receptor (GnRHR) is a G-protein-coupled receptor (GPCR) and acts (through phospholipase C) to increase intracellular inositol trisphosphate and then release intracellular calcium stores. Cell-based GnRHR-Hek293 calcium influx assay is using HEK293 cells that have been genetically engineered to express the human GnRHR, which activity can be measured by calcium signaling. A compound/drug can activate (agonist) GnRHR that can be monitored by levels of intracellular calcium.
GnRHR-HEK293 cells developed by Codex Corp contain human GnRHR reporter gene, which was stably integrated into HEK 293 cells. The compound activation can be detected by fluorescence intensity via calcium flux assay. This cell line has been used to screen the Tox21 10K compound library to identify GnRHR agonists.
GnRHR-Hek293 cells were dispensed at 1500cells/4uL/well in 1536-well black wall/clear bottom plates using a multidrop dispenser. After the assay plates were incubated at a 37 C/5% CO2 incubator for 18 hours, 4 uL of Calcium Dye Solution was added to each well. The plates were incubated at 37 C for 1 hour. For agonist mode, 23 nL of compounds dissolved in DMSO, positive controls or DMSO only was transferred to the assay plate by a pin tool station. The fluorescence intensity in the plates was measured using FDSS 7000EX kinetic plate reader with a filter set of Ex/Em=480/540 for 3 min at 1 sec intervals. Each test compound was measured at 15 concentrations and in triplicates.
Take `CCCCCCC(=O)CCCCCC/C=C/C[C@@H](O)[C@H](O)[C@@](N)(CO)C(=O)O`: the activity change was 0.629% [at 11.8 µM, active compounds read high].

`ClC1=C(Cl)[C@]2(Cl)[C@@H]3[C@@H](Cl)[C@H]4O[C@H]4[C@@H]3C1(Cl)C2(Cl)Cl`: the Potency result is “inactive”.

In the case of `O=C(O)CBr`, the Potency result was “inactive”.

`CCN1CCCC1CNC(=O)C(O)(c1ccccc1)c1ccccc1` (stereo not given): the Potency result is “inactive”.

Turning to `CC[C@]1(O)CC[C@H]2[C@@H]3CCC4=CCCC[C@@H]4[C@H]3CC[C@@]21C`, the Potency result was “inactive”.

As for `COCC(C)N(C(=O)CCl)c1c(C)csc1C` (stereo not given), the Potency entry was “inactive”.

`CC(C)CCCCCCCOC(=O)c1ccccc1C(=O)OCCCCCCCC(C)C`: the Potency result was “inactive”.

For the compound `COc1ccc2c(c1OC)C(=O)O[C@H]2[C@@H]1c2cc3c(cc2CCN1C)OCO3`, the Potency entry is “inactive”.

As for `Oc1c(Cl)c(Cl)cc(Cl)c1Cl`, the Potency result is “inactive”.

Take `Clc1ccc(-c2ccc(Cl)c(Cl)c2Cl)c(Cl)c1Cl`: the Potency result is “inactive”.

Turning to `CON(C)C(=O)Nc1ccc(Br)c(Cl)c1`, the Potency entry is “inactive”.

Take `OCCCBr`: the Potency entry is “inactive”.

`CCC1(C2=NCCN2)Cc2ccccc2O1` (stereo not given): the Potency entry was “inactive”.

In the case of `O=CC=O`, the Potency entry is “inactive”.

Consider `Cc1cc(C)nc(Nc2ccccc2)n1`, for which the Potency entry is “inactive”.

In the case of `CCOP(=S)(OCC)Oc1nc(Cl)n(C(C)C)n1`, the Potency result is “inactive”.

With `CCOP(=S)(OCC)SCSc1ccc(Cl)cc1`, the Potency result is “inactive”.

In the case of `SCc1ccco1`, the Potency entry is “inactive”.

Regarding `CC(=O)OC(c1ccccc1)C(Cl)(Cl)Cl` (stereo not given), the Potency result was “inactive”.

On to `O=C=Nc1ccc(Cl)cc1`, for which the Potency result was “inactive”.

In the case of `C[C@]12CC[C@H]3[C@@H](CCC4=CC(=O)CC[C@@H]43)[C@@H]1CC[C@@H]2OC(=O)CCc1ccco1`, the Potency result is “inactive”.

As for `Cc1cc(C)c(C2=C(OC(=O)CC(C)(C)C)C3(CCCC3)OC2=O)c(C)c1`, the Potency result was “inactive”.

Turning to `CC[C@H](C)[C@H]1O[C@]2(C=C[C@@H]1C)C[C@@H]1C[C@@H](C/C=C(\C)[C@@H](O[C@H]3C[C@H](OC)[C@@H](O[C@H]4C[C@H](OC)[C@@H](O)[C@H](C)O4)[C@H](C)O3)[C@@H](C)/C=C/C=C3\CO[C@@H]4[C@H](O)C(C)=C[C@@H](C(=O)O1)[C@]34O)O2`, the Potency entry is “inactive”.

For the compound `CCOP(=O)(OCC)Oc1cc(C)nc(C(C)C)n1`, the Potency result was “inactive”.

Take `O=C(O)C(Br)CBr` (stereo not given): the Potency entry was “inactive”.

With `Nc1cc(Cl)ccc1O`, the Potency result was “inactive”.

Regarding `CC1Sc2c(C(=O)O)c(=O)c3cc(F)c(N4CCNCC4)cc3n21` (stereo not given), the Potency entry was “inactive”.

With `CC(C)(N)Cc1ccc(Cl)cc1`, the Potency entry is “inactive”.

In the case of `Cc1nc2ccccc2c(=O)n1-c1ccccc1Cl`, the Potency entry is “inactive”.

Consider `CC(C)N(C(=O)COc1nnc(C(F)(F)F)s1)c1ccc(F)cc1`, for which the Potency result was “inactive”.

Turning to `CCOc1cccc(C2(N3CCN(c4ccccc4)CC3)CCC(C)CC2)c1` (stereo not given), the Potency result is “inactive”.

`Nc1ccc(Sc2ccc(N)cc2)cc1`: the Potency entry is “inactive”.

As for `C[C@@H]1O[C@@H](O[C@@H]2C=C3CC[C@@H]4[C@H](CC[C@]5(C)[C@@H](c6ccc(=O)oc6)CC[C@]45O)[C@@]3(C)CC2)[C@H](O)[C@H](O)[C@H]1O`, the Potency entry is “inactive”.

Consider `C[As+](C)(C)CC(=O)[O-]`, for which the Potency result was “inactive”.

Turning to `C=COC(C)=O`, the Potency entry was “inactive”.

Consider `N#CNC#N`, for which the Potency entry is “inactive”.

For the compound `CC(=O)c1ccc(-c2ccccc2)cc1`, the Potency entry is “inactive”.

On to `COc1ccc(/C(=C/C(=O)N2CCOCC2)c2ccc(Cl)cc2)cc1OC`, for which the Potency result was “inactive”.

Regarding `CCOP(=O)(SC(C)CC)N1CCSC1=O` (stereo not given), the Potency entry is “inactive”.

For the compound `CC1(C)CON(Cc2ccccc2Cl)C1=O`, the Potency entry was “inactive”.
